Measured values: PubChem BioAssay
The source made the active and inactive calls.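 How the source made its calls, unless noted: active means visual image review flags a hit and inhibition of aggregation exceeds 20%; inconclusive means visual hit but inhibition at or below 20%; inactive means no hit on visual image review.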

What was measured:
[1] = inhibitors of TNFa-induced NFkB p65 translocation, primary screen, imaging, HUVEC, MLSMR starter and 10KST1 sets (AID 438;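 active means inhibition above 20% together with a positive visual image hit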;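 further: compound added about 3h40 before a 20 min TNFalpha stimulation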;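 on inhibition: signal is the nuclear over cytoplasmic p65 intensity ratio per well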); details: HUVEC TNFa-induced p65 nuclear translocation; cell count: measured here: nuclei count (cytotoxicity indicator), at 2.08 µM; inhibition: at 2 µM, stronger effect = higher value, 0% TNFa-plus-vehicle, 100% no-TNFa wells
[2] = reduction of polyQ htt aggregates in cells – imaging, exon1htt(103Q)mCFP cells, high-content imaging, primary screen (AID 483); details: exon1htt(103Q)mCFP cell line, aggregate imaging, at 2 µM; inhibition of aggregation: stronger effect = higher value; nuclei count: measured here: cell count, toxicity;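 further: compound exposure lasted 3 days before fixation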;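 on nuclei count: percent of the per-plate median nuclei count of sample wells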
[3] = endothelial E-selectin expression blockers – imaging, HUVEC, immunofluorescence, MLSMR starter and 10KST1 sets, primary screen (AID 487;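 active means visually confirmed hit in the image check and inhibition above 20%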;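 on inhibition: signal is fraction of cell area covered by stained E-selectin grains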;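 on nuclei count: 100% = median nuclei count of all wells on the same plate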); details: HUVEC TNFalpha-induced E-selectin immunofluorescence imaging, at 2 µM; inhibition: stronger effect = higher value; nuclei count: measured here: cell number, toxicity
[4] = molecular target: Voltage-gated potassium channel subunit beta-2 (Rattus norvegicus) (UniProt P62483); assay: inhibitors of rat Kvbeta2 reductase activity – biochemical, NADPH fluorescence, primary screen (AID 622;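 active means fluorescence slope higher than the sample average by over 3 SD, cut at about -0.22 in these data, passing the limit was not always enough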;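 further: slope of raw intensity against log time taken from 70 to 1610 s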); details: recombinant KvBeta, 4-cyanobenzaldehyde reduction, at 10 µM, stronger effect = higher value
Chain of Voltage-gated potassium channel subunit beta-2 (Rattus norvegicus) (P62483 whole entry, looked up): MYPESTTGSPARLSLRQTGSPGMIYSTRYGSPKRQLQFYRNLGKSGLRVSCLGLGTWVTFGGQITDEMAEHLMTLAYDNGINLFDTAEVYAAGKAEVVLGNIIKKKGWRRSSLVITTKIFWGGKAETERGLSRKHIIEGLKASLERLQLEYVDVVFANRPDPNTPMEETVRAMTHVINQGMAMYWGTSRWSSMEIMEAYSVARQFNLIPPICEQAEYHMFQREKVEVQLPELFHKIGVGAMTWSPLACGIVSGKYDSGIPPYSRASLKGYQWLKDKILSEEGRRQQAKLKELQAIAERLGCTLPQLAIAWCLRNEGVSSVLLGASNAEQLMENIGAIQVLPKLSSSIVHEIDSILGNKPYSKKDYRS

[5] = molecular target: Voltage-gated potassium channel subunit beta-2 (Rattus norvegicus) (UniProt P62483); assay: enhancers of rat Kvbeta2 NADPH turnover – biochemical, NADPH fluorescence, primary screen (AID 623;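 active means NADPH fluorescence slope more negative than the mean of all samples by about 3 SD, 99.7% confidence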;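 further: fluorescence intensity change per second fitted from 20 to 320 s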); details: Recombinant KvBeta, NADPH fluorescence decrease slope, 10 min; at 10 µM; stronger effect = lower value
[6] = molecular target: Alpha-2C adrenergic receptor (Homo sapiens) (UniProt P18825); assay: compounds altering alpha2C-coupled GIRK flux – cell-based, HEK293 alpha2C/GIRK1/2, thallium flux, primary screen (AID 624;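 active means fluorescence slope after compound addition differing from the mean of all screened samples at 99.7% confidence, in either direction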;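 further: slope of fluorescence ratio to pre-addition baseline per second over 15 to 24 s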); details: thallium flux BTC fluorescence, at 10 µM, actives lie on both sides
Chain of Alpha-2C adrenergic receptor (Homo sapiens) (P18825 whole entry, looked up): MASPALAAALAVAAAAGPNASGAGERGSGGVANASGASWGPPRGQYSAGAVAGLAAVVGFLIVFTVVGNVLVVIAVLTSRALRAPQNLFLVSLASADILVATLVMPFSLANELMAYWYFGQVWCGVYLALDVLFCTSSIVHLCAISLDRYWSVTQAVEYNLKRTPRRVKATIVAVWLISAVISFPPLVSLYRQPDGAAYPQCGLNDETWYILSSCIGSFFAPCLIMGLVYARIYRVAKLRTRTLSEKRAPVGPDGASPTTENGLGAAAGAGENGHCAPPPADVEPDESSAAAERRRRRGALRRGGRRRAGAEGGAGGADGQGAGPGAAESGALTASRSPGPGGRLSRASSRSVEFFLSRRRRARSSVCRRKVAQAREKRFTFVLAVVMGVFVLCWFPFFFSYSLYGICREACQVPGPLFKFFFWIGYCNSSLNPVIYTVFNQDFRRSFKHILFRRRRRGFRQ

[7] = blockers of RIG-like receptor reporter activation – cell-based, Sendai virus stimulus, luciferase, 10K MLSCN set, TLR/RLR signaling modifier project, primary screen (AID 602276;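 active means inhibition at or above 50% at 10 µM; inactive means inhibition below 50%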;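 further: firefly luciferase from ISG56 promoter only with Renilla not read in this screen; 0% = Sendai virus plus DMSO and 100% = medium plus DMSO without virus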); details: HEK293 RL24 IRF3 luciferase reporter, at 10 µM, stronger effect = higher value
[8] = TLR3 IRF3 reporter activation blockers – cell-based, poly I:C stimulus, luciferase, 10K MLSCN set, primary screen (AID 602277;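 active means inhibition of the reporter signal at or above 50%; inactive means inhibition below 50%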); details: HEK293-TLR3 RL24 IRF3 luciferase reporter, at 10 µM, stronger effect = higher value

Row | Structure (SMILES) | cell count [1] | inhibition [1] | inhibition of aggregation [2] | nuclei count [2] [%] | inhibition [3] | nuclei count [3] [%] | fluorescence slope [4] | NADPH fluorescence slope [5] | slope [6] | inhibition [7] | inhibition [8]
1 | O=C(CS(=O)(=O)c1cn(Cc2ccc(Cl)cc2)c2ccccc12)N1CCOCC1 | 531 | 4.3% (inactive) | 37.8% (inactive) | 91.1 | -8.5% (inactive) | 110 | -0.504 (inactive) | 7.7e-07 (inactive) | 0.00671 (inactive) | 5.23% (inactive) | 17.5% (inactive)
2 | N#Cc1cnn(Cc2ccc(Cl)cc2)c1N | 628 | 4.5% (inactive) | -3.8% (inactive) | 110 | -28.9% (inactive) | 91.4 | -0.466 (inactive) | -5.6e-05 (inactive) | 0.00625 (inactive) | 7.9% (inactive) | 25.7% (inactive)
3 | O=C(CNS(=O)(=O)c1ccccc1)NCc1ccccn1 | 707 | -2.1% (inactive) | -10.6% (inactive) | 106 | -25.5% (inactive) | 113 | -0.517 (inactive) | -1.9e-05 (inactive) | 0.00515 (inactive) | 20.5% (inactive) | 16.3% (inactive)
4 | CCOc1ccc(-c2nc(S(=O)(=O)c3ccccc3)c(NCc3cccnc3)o2)cc1 | 621 | 0.6% (inactive) | -7.9% (inactive) | 105 | -59% (inactive) | 109 | -0.534 (inactive) | 3.2e-06 (inactive) | 0.00448 (inactive) | 0.887% (inactive) | -7.62% (inactive)
5 | Clc1c(CSc2nc3ccccc3o2)nc2sccn12 | 651 | 7.3% (inactive) | 7.5% (inactive) | 99.8 | -149% (inactive) | 89.3 | -0.507 (inactive) | -4.4e-05 (inactive) | 0.00562 (inactive) | -56.6% (inactive) | -207% (inactive)
6 | CC1=Nn2c(nnc2-c2cc(-c3ccccc3)n[nH]2)SC1 | 574 | -3.3% (inactive) | -6.6% (inactive) | 81.3 | 32.4% (inactive) | 87.4 | -0.617 (inactive) | -1.7e-05 (inactive) | 0.00561 (inactive) | 18.2% (inactive) | 32.9% (inactive)
7 | O=c1c2ccccc2nc(SCc2cn3ccsc3n2)n1-c1ccc(F)cc1 | 607 | 6.1% (inactive) | 9% (inactive) | 103 | 59.6% (active) | 71.6 | -0.626 (inactive) | 1.8e-05 (inactive) | 0.00521 (inactive) | 23.9% (inactive) | 22.8% (inactive)
8 | Cc1ccc(S(=O)(=O)N2CCN(C(=O)CSc3nnnn3C)C2)cc1 | 348 | -14.6% (inactive) | 1.4% (inactive) | 92.8 | -89.7% (inactive) | 113 | -0.35 (inactive) | 5.7e-06 (inactive) | 0.00463 (inactive) | 6.82% (inactive) | 20.3% (inactive)
9 | COc1ccc(NC(C)=O)cc1NC(=O)CN1CCN(c2ccccn2)CC1 | 573 | -7% (inactive) | -1.2% (inactive) | 104 | -35.2% (inactive) | 74.8 | -0.526 (inactive) | -1.4e-05 (inactive) | 0.00596 (inactive) | -3.99% (inactive) | 0.164% (inactive)
10 | O=C(NCc1ccccc1)C1CCCN(S(=O)(=O)c2cccnc2)C1 (stereo not drawn) | 230 | -0.7% (inactive) | 0.8% (inactive) | 92.5 | -59.6% (inactive) | 98.3 | -0.549 (inactive) | -1.4e-05 (inactive) | 0.0054 (inactive) | 5.96% (inactive) | 11% (inactive)
11 | COc1ccc(CC(=O)N2CCOCC2)cc1OC | 383 | -0.8% (inactive) | 4.3% (inactive) | 106 | -53.3% (inactive) | 111 | -0.428 (inactive) | -5.5e-05 (inactive) | 0.00535 (inactive) | 15.7% (inactive) | 26.1% (inactive)
12 | CCOC(=O)C(NC(=O)CC)(Nc1ccc(S(=O)(=O)Nc2onc(C)c2C)cc1)C(F)(F)F (stereo not drawn) | 320 | 3.4% (inactive) | 0.6% (inactive) | 95 | -27.3% (inactive) | 104 | -0.61 (inactive) | -1.1e-05 (inactive) | 0.00634 (inactive) | 11.3% (inactive) | 14.1% (inactive)
13 | COc1ccc(CCNc2oc(-c3ccco3)nc2C#N)cc1 | 560 | 15.1% (inactive) | 0.7% (inactive) | 103 | 35.2% (inactive) | 84.1 | -0.605 (inactive) | -3.5e-05 (inactive) | 0.00388 (inactive) | -0.514% (inactive) | -18.9% (inactive)
14 | CSc1nc2ccc(S(=O)(=O)N3CCOCC3)cc2s1 | 328 | -2.2% (inactive) | 28.3% (inactive) | 95.2 | -22% (inactive) | 129 | -0.415 (inactive) | -6.4e-05 (inactive) | 0.00411 (inactive) | 17.9% (inactive) | 15.4% (inactive)
15 | Cn1c(=O)c2c(nc(SCC(=O)N3CCCc4ccccc43)n2C)n(C)c1=O | 354 | -5.7% (inactive) | -9.7% (inactive) | 45.1 | -139% (inactive) | 115 | -0.361 (inactive) | -7.1e-05 (inactive) | 0.00482 (inactive) | -0.111% (inactive) | -6.19% (inactive)
16 | COc1ccc(C)cc1S(=O)(=O)N(C)CC(=O)Nc1ccc2c(c1)OCO2 | 505 | -15.7% (inactive) | 8.7% (inactive) | 94.7 | 26.3% (inactive) | 84.9 | -0.616 (inactive) | -5e-05 (inactive) | 0.00341 (inactive) | 12.3% (inactive) | 12.3% (inactive)
17 | Cn1c(=O)c2c(-c3ccncc3)c3c(nc2n(C)c1=O)-c1ccccc1C3=O | 637 | 0% (inactive) | -3.3% (inactive) | 98.9 | -113% (inactive) | 136 | -0.497 (inactive) | 4.5e-05 (inactive) | 0.00591 (inactive) | 14.2% (inactive) | 22.4% (inactive)
18 | CCOC(=O)c1sc2nc(NC(=O)COc3ccccc3)sc2c1C | 715 | -6.9% (inactive) | 9.3% (inactive) | 106 | -12.6% (inactive) | 105 | -0.591 (inactive) | -1.3e-05 (inactive) | 0.00688 (inactive) | -24% (inactive) | -40.4% (inactive)
19 | Cc1nn(-c2nc3ccccc3s2)c(C)c1Oc1ccccc1O | 591 | -9.8% (inactive) | -19.1% (inactive) | 107 | -154% (inactive) | 161 | -0.437 (inactive) | -2.9e-06 (inactive) | 0.00527 (inactive) | 2.14% (inactive) | -97.7% (inactive)
20 | O=C(CCn1c(=O)oc2ccccc21)NCCN1CCOCC1 | 653 | -15.1% (inactive) | 2.6% (inactive) | 110 | -9.1% (inactive) | 99.8 | -0.58 (inactive) | -5.4e-05 (inactive) | 0.00667 (inactive) | -16.3% (inactive) | -13% (inactive)
21 | Cc1cc(NC(=O)CSc2nnc(COc3cccc(C)c3C)n2Cc2ccco2)no1 | 363 | -8.7% (inactive) | 7.4% (inactive) | 93 | -60.4% (inactive) | 101 | -0.6 (inactive) | -6.6e-06 (inactive) | 0.00725 (inactive) | 4.7% (inactive) | 11.9% (inactive)
22 | CC(C)N(Cc1nc(-c2ccccc2)no1)C(=O)CCCN1C(=O)c2ccccc2C1=O | 475 | -9.3% (inactive) | -7.3% (inactive) | 112 | -78.3% (inactive) | 158 | -0.53 (inactive) | -8.9e-06 (inactive) | 0.00616 (inactive) | 4.76% (inactive) | 3.27% (inactive)
23 | Cc1nnc(Nc2ccccn2)c2ccccc12 | 657 | 7.2% (inactive) | 8.1% (inactive) | 104 | -61.4% (inactive) | 109 | -0.465 (inactive) | -4.2e-05 (inactive) | 0.00477 (inactive) | 8.64% (inactive) | 13.2% (inactive)
24 | CCOc1ccccc1N1CCN(C(=O)c2ccncc2)CC1 | 428 | -1.5% (inactive) | 12.2% (inactive) | 90.1 | 11.7% (inactive) | 105 | -0.421 (inactive) | -0.000112 (inactive) | 0.00573 (inactive) | -5.17% (inactive) | 15.5% (inactive)
25 | Cn1c(CN2CCOCC2)nnc1SCC(=O)NCCc1ccccc1 | 444 | -1% (inactive) | 0.2% (inactive) | 118 | -161% (inactive) | 210 | -0.613 (inactive) | 6.8e-06 (inactive) | 0.00528 (inactive) | -8.38% (inactive) | -42.9% (inactive)
26 | CC(C)(C)c1cc(NS(=O)(=O)c2ccc3c(c2)OCCO3)on1 | 574 | -2.4% (inactive) | 5.3% (inactive) | 104 | -81.6% (inactive) | 167 | -0.586 (inactive) | -2.5e-06 (inactive) | 0.0066 (inactive) | 11.1% (inactive) | 20.1% (inactive)
27 | CN1CCN(c2ncnc3c2cnn3-c2ccc(Cl)cc2)CC1 | 688 | -8.5% (inactive) | -0.6% (inactive) | 116 | -27.8% (inactive) | 122 | -0.591 (inactive) | 1.6e-05 (inactive) | 0.00771 (inactive) | 15.5% (inactive) | 6.85% (inactive)
28 | NC(=O)C1CCN(c2nc(-c3ccccc3)nc3ccccc23)CC1 | 554 | -15.4% (inactive) | 2% (inactive) | 116 | 49.5% (inactive) | 92.8 | -0.46 (inactive) | -6.1e-05 (inactive) | 0.00467 (inactive) | 10% (inactive) | 8.01% (inactive)
